Laboratory results as given in PubChem BioAssay (NCATS).
Inconclusive results are not listed. Active and inactive are the calls of the source. The call rests on the fitted dose curve; in most records, active means well fitted curve in either direction with a large enough effect (not every such curve was filed as active); inconclusive means small, poorly fitted or top-dose-only effect, or another doubt; inactive means flat fitted curve, though single readings scatter.

assay: AP1 Signaling Pathway (AID 357); conditions: ME-180 AP-1-bla reporter, EGF-induced, beta-lactamase ratio, 5 h; at 17.2 µM (top of the series) unless noted;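 further: ME-180 reporter cells stimulated with EGF at its EC50 level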
How it was run: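 Read-out was the 460nm/530nm emission ratio (excitation 405nm) after CCF4 loading for 2.5 hours at room temperature. Cells carried an AP-1-driven beta-lactamase reporter, were stimulated with EC50 EGF plus compound for 5 hours, and AC50 values came from titrations.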
On the % scale 0 is the no-effect control and ±100 the full control effect.

Activity change, negative = inhibition, inactive:
COc1ccc2c(c1OC)C(=O)N1c3ccccc3C(=O)N(c3ccccc3F)C21 (stereo not given) -4.99%, Clc1ccc2[nH]c3c(NCCN4CCOCC4)ncnc3c2c1 -14.6%, Cc1c(C)c2cc(Cl)c(O)c(CN3CCCCC3)c2oc1=O 17.2%, CNC(=O)CC(C(=O)O)c1ccc(OC(C)C)cc1 (stereo not given) 5.59%, CC(C)CSc1nc(N2CCOCC2)c2c(c1C#N)CC(C)(C)SC2 -7.32%, CC(C)Sc1nc(N2CCCC2)c2c(c1C#N)CC(C)(C)OC2 -10.5%, Nc1nnnn1/N=C/c1ccco1 2.89%, COc1ccc(-c2oc3ncn4nc(COc5ccccc5)nc4c3c2-c2ccc(OC)cc2)cc1 -11.5%, COCCCNC(=O)c1c(N)n(/N=C/c2cccnc2)c2nc3ccccc3nc12 -15.5%, Cn1ccnc1C(O)c1ccc(OCc2ccccc2)cc1 (stereo not given) -6.56%, Cn1c(=O)c2c3c(sc2n2c(SCc4ccccc4)nnc12)CCCC3 -6.83%, CC1CN(C2CCN(C(=O)c3ccccc3)CC2)CC(C)O1 (stereo not given) -5.21%, Cc1ccc(N2C(=O)CC(N(O)C3CC(=O)N(c4ccc(C)cc4)C3=O)C2=O)cc1 (stereo not given) -20.5%, c1coc(-c2nnc3sc(Cc4cccs4)nn23)c1 -15.4%, CCC1CCCCN1c1nc(-c2ccncc2)nc2ccccc12 (stereo not given) -20.7%, COc1cc2c(C(=O)N3CCN(c4ccccc4)CC3)c(C)oc2cc1Br 3.59%, Cc1ccc2nc(NCc3ccccc3)[nH]c2c1 1.71%, CC(C)c1nc(NCC2CCCO2)c(C#N)c2c1COC(C)(C)C2 (stereo not given) -26.1%, COc1cccc(CNc2ccc(Br)cn2)c1O -25.3%, CCc1cc(=O)oc2c(CN3CCN(C)CC3)c(O)c(Cl)cc12 12.5%, O=C(O)CC(NCc1ccco1)C(=O)OCC1CCCO1 (stereo not given) 11.5%, CCCCNC(=O)C(C#N)c1nc2ccccc2nc1N1CCN(Cc2ccc3c(c2)OCO3)CC1 (stereo not given) -18.8%, CCCc1cc(NCCCCO)n2c(nc3ccccc32)c1C#N -18.6%, Cc1nnc(NCc2n[nH]c(=O)c3ccccc23)c2ccccc12 29.7%, COc1ccc2c(c1OC)C(=O)N1c3ccccc3C(=O)N(c3ccc(F)cc3)C21 (stereo not given) -3.68%, Cc1ccc(S(=O)(=O)c2cc3c(=O)n4cccc(C)c4nc3n(CC3CCCO3)c2=N)cc1 (stereo not given) 2.16%, CC12CN3CC(C)(CN(C1)C3c1ccc(Br)cc1O)C2 (stereo not given) -9.61%, Cc1ccc(/C(O)=C2/C(=O)C(=O)N(Cc3ccco3)C2c2cccs2)cc1 (stereo not given) 2.29%, c1ccc2c(NCC3CCCO3)nc(-c3ccncc3)nc2c1 (stereo not given) -9.19%, CCCCCCSC1=C(C#N)C(c2ccccc2)CC(=O)N1 (stereo not given) -25.4%, C=CCN(CC=C)c1nc2ccccc2nc1C(C#N)C(=O)OC(C)C (stereo not given) -13.3%, CCOc1ccc(C2=Nn3c(nnc3-c3ccccn3)SC2)cc1 -11.7%, CCCCc1cc(=O)oc2c(CN(C)C)c(O)c(Cl)cc12 -6.67%, Cc1c(O)c(CN2CCCCC2)cc2c3c(c(=O)oc12)CCC3 6.76%, Cc1ccc2cc(CN(C(=O)c3ccco3)c3ccccc3C)c(=O)[nH]c2c1 -25.5%, Cc1nn(C)cc1/C=N/n1nnnc1N 0.525%, CCCc1cc(C(=O)Cc2ccc(F)cc2)c(O)cc1O -28%, COc1ccc(/C=N/n2cncn2)cc1CSc1ccccn1 -9.09%, CN(C)CCCOC(=O)c1ccc(Cl)cc1Cl 13.3%, Cc1ccc(S(=O)(=O)/C(C#N)=C/c2c(N3CCN(C)CC3)nc3c(C)cccn3c2=O)cc1 9.07%

assay: Stat Signaling Pathway (AID 446); conditions: ME-180 (cervical carcinoma) SIE beta-lactamase reporter, IL-6 stimulated, 5 h; at 17.2 µM (top of the series) unless noted;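 further: ME-180 cervical cancer cells given 40 pM IL-6 alongside compound; SIE-controlled beta-lactamase reporter measured as 460/530 nm FRET emission ratio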
How it was run: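 IL-6/STAT signaling read in ME-180 cells via an SIE beta-lactamase reporter. Stimulus was 40 pM IL-6 (its AC50) for 5 hrs, so both activation and inhibition register.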

activity, negative = inhibition, inactive:
COc1ccc2c(c1OC)C(=O)N1c3ccccc3C(=O)N(c3ccccc3F)C21 (stereo not given) -18.4%, Clc1ccc2[nH]c3c(NCCN4CCOCC4)ncnc3c2c1 -0.484%, Cc1c(C)c2cc(Cl)c(O)c(CN3CCCCC3)c2oc1=O 2.68%, CNC(=O)CC(C(=O)O)c1ccc(OC(C)C)cc1 (stereo not given) 5.76%, CC(C)CSc1nc(N2CCOCC2)c2c(c1C#N)CC(C)(C)SC2 2.55%, CC(C)Sc1nc(N2CCCC2)c2c(c1C#N)CC(C)(C)OC2 -9.04%, Nc1nnnn1/N=C/c1ccco1 -1.38%, COc1ccc(-c2oc3ncn4nc(COc5ccccc5)nc4c3c2-c2ccc(OC)cc2)cc1 4.11%, COCCCNC(=O)c1c(N)n(/N=C/c2cccnc2)c2nc3ccccc3nc12 -20.9%, Cn1ccnc1C(O)c1ccc(OCc2ccccc2)cc1 (stereo not given) 2.08%, Cn1c(=O)c2c3c(sc2n2c(SCc4ccccc4)nnc12)CCCC3 -27.8%, CC1CN(C2CCN(C(=O)c3ccccc3)CC2)CC(C)O1 (stereo not given) 3.62%, Cc1ccc(N2C(=O)CC(N(O)C3CC(=O)N(c4ccc(C)cc4)C3=O)C2=O)cc1 (stereo not given) -25.3%, c1coc(-c2nnc3sc(Cc4cccs4)nn23)c1 -17.3%, CCC1CCCCN1c1nc(-c2ccncc2)nc2ccccc12 (stereo not given) -2.48%, COc1cc2c(C(=O)N3CCN(c4ccccc4)CC3)c(C)oc2cc1Br -12.8%, Cc1ccc2nc(NCc3ccccc3)[nH]c2c1 -9.23%, CC(C)c1nc(NCC2CCCO2)c(C#N)c2c1COC(C)(C)C2 (stereo not given) -3.72%, COc1cccc(CNc2ccc(Br)cn2)c1O -14.6%, CCc1cc(=O)oc2c(CN3CCN(C)CC3)c(O)c(Cl)cc12 2.51%, O=C(O)CC(NCc1ccco1)C(=O)OCC1CCCO1 (stereo not given) -1.58%, CCCCNC(=O)C(C#N)c1nc2ccccc2nc1N1CCN(Cc2ccc3c(c2)OCO3)CC1 (stereo not given) -8.12%, CCCc1cc(NCCCCO)n2c(nc3ccccc32)c1C#N -4.18%, Cc1nnc(NCc2n[nH]c(=O)c3ccccc23)c2ccccc12 25.1%, COc1ccc2c(c1OC)C(=O)N1c3ccccc3C(=O)N(c3ccc(F)cc3)C21 (stereo not given) -12.3%, Cc1ccc(S(=O)(=O)c2cc3c(=O)n4cccc(C)c4nc3n(CC3CCCO3)c2=N)cc1 (stereo not given) 2.48%, CC12CN3CC(C)(CN(C1)C3c1ccc(Br)cc1O)C2 (stereo not given) -0.00253%, Cc1ccc(/C(O)=C2/C(=O)C(=O)N(Cc3ccco3)C2c2cccs2)cc1 (stereo not given) -12.7%, c1ccc2c(NCC3CCCO3)nc(-c3ccncc3)nc2c1 (stereo not given) 4.85%, CCCCCCSC1=C(C#N)C(c2ccccc2)CC(=O)N1 (stereo not given) -19.8%, C=CCN(CC=C)c1nc2ccccc2nc1C(C#N)C(=O)OC(C)C (stereo not given) -28.3%, CCOc1ccc(C2=Nn3c(nnc3-c3ccccn3)SC2)cc1 3.43%, CCCCc1cc(=O)oc2c(CN(C)C)c(O)c(Cl)cc12 14.1%, Cc1c(O)c(CN2CCCCC2)cc2c3c(c(=O)oc12)CCC3 -1.68%, Cc1ccc2cc(CN(C(=O)c3ccco3)c3ccccc3C)c(=O)[nH]c2c1 -12.8%, Cc1nn(C)cc1/C=N/n1nnnc1N -1.52%, CCCc1cc(C(=O)Cc2ccc(F)cc2)c(O)cc1O -25.5%, COc1ccc(/C=N/n2cncn2)cc1CSc1ccccn1 10.6%, CN(C)CCCOC(=O)c1ccc(Cl)cc1Cl 2.76%, Cc1ccc(S(=O)(=O)/C(C#N)=C/c2c(N3CCN(C)CC3)nc3c(C)cccn3c2=O)cc1 -7.22%
